Experimental data published in PubChem BioAssay (NCI).
The panel holds about 83,000 compounds, 20% with a hit somewhere; the sample as a whole holds those more often.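 Method: cells in 96-well plates; compound added at one concentration; 48 h incubation; percent growth measured; values under 10 scored active.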 A number with no mark means an inactive call. Calls of active or inactive are those of the source.

What was measured:
Assay in all cases: NCI-60 one-dose screen, 48 h (100 = growth as untreated, 0 = no growth, -100 = all killed)
HCT-15 colon = conditions: 10 µM unless noted
HT29 colon = conditions: 10 µM unless noted
SNB-75 CNS = conditions: 10 µM unless noted
SNB-19 CNS = conditions: 10 µM unless noted
U251 CNS = conditions: 10 µM unless noted
PC-3 prostate = conditions: 10 µM unless noted
SK-MEL-5 melanoma = conditions: 10 µM unless noted
UACC-62 melanoma = conditions: 10 µM unless noted
LOX IMVI melanoma = conditions: 10 µM
SK-MEL-28 melanoma = conditions: 10 µM unless noted
SK-MEL-2 melanoma = conditions: 10 µM unless noted
EKVX NSCLC = conditions: 10 µM unless noted
SN12C renal = conditions: 10 µM unless noted
UO-31 renal = conditions: 10 µM unless noted
TK-10 renal = conditions: 10 µM unless noted
ACHN renal = conditions: 10 µM unless noted
CAKI-1 renal = conditions: 10 µM unless noted
A498 renal = conditions: 10 µM unless noted
CCRF-CEM leukemia = conditions: 10 µM unless noted
MOLT-4 leukemia = conditions: 10 µM unless noted

| Structure (SMILES) | growth (HCT-15 colon) | growth (HT29 colon) | growth (SNB-75 CNS) | growth (SNB-19 CNS) | growth (U251 CNS) | growth (PC-3 prostate) | growth (SK-MEL-5 melanoma) | growth (UACC-62 melanoma) | growth (LOX IMVI melanoma) | growth (SK-MEL-28 melanoma) | growth (SK-MEL-2 melanoma) | growth (EKVX NSCLC) | growth (SN12C renal) | growth (UO-31 renal) | growth (TK-10 renal) | growth (ACHN renal) | growth (CAKI-1 renal) | growth (A498 renal) | growth (CCRF-CEM leukemia) | growth (MOLT-4 leukemia) |
| --- | --- | --- | --- | --- | --- | --- | --- | --- | --- | --- | --- | --- | --- | --- | --- | --- | --- | --- | --- | --- |
| CCOc1ccc(Nc2nc3c(s2)C(=O)c2ccccc2C3=O)cc1 | 30.4% | 115% | 76.3% | 89.9% | 78.9% | 57.4% | 62.1% | 56.6% | -5.52% (active) | 106% | 101% | 96.4% | 51.3% | 72.9% | 127% | 75.1% | 74.2% | 76.7% | 51.4% |  |
| CC(C)=C1C=C2CC[C@@H]3[C@](C)(CCC[C@@]3(C)C(=O)O)[C@H]2CC1 | 98% | 108% | 93.4% | 98.1% | 96.2% | 97.3% | 96.8% | 102% | 85.5% | 107% | 109% | 93.4% | 106% | 88.9% | 93.2% | 104% | 99.6% | 109% | 106% | 96.6% |
| OC(c1cc2ccc(C(F)(F)F)cc2c2cc(C(F)(F)F)ccc12)C1CCCCN1 (stereo not given) | -90.4% (active) | -100% (active) | -94.4% (active) | -80.6% (active) | -100% (active) | -95.2% (active) | -95.4% (active) | -96.5% (active) | -100% (active) | -99.3% (active) | -83.1% (active) | -96.7% (active) | -90.8% (active) | -95.8% (active) | -89.5% (active) | -94.1% (active) | -93.8% (active) | -65.6% (active) | -68% (active) |  |
| Cc1nc(Sc2nc3ccc([N+](=O)[O-])cc3s2)sc1C | -21.2% (active) | 10.2% | 53.1% | 35.4% | 27.2% | 23% | 41.1% | -15.4% (active) | -46.4% (active) | 27.8% | 15.4% | 88.5% | -29.4% (active) | 23.5% | 19.3% | 11.4% | 28.5% | 46.5% | -13.5% (active) | -7.45% (active) |
| NNc1ccc(Cl)cc1Cl | 79.8% | 94.2% | 80.7% | 92.5% | 76.4% | 60.4% | 86.1% | 37.2% | 67.5% | 120% | 92.4% | 81.1% | 78.3% | 29.2% | 94.3% |  |  | 97.2% | 27.7% | 52.7% |
| Cn1c(-c2ccccc2)c(/C=C/C2=[N+](C)c3ccccc3C2(C)C)c2ccccc21 | 38.9% | 0.701% (active) | 20.6% | 18.5% | 8.73% (active) | 8.69% (active) | -98.4% (active) | -3.73% (active) | 14.8% | 22.5% | 6.41% (active) | 20% |  | 74% | 3.06% (active) | 18.2% | 35.6% | 3.03% (active) | 8% (active) | -10.6% (active) |
| Oc1ccccc1N=Cc1ccccc1 | 58.5% | 102% | 132% | 93.7% | 89.9% | 36.5% | 65.2% | 98.8% | 54.7% | 119% | 82.4% |  | 81.7% | 67.4% | 122% | 85.1% | 97.7% | 97.7% | 86.6% | 81.2% |
| CCCCC(C=O)(C=C=C(C)C)CC (stereo not given) | 98.2% | 109% | 87.3% | 102% | 96.8% | 92.6% | 104% | 95.8% | 96.8% | 101% | 111% |  | 102% | 93.4% | 104% | 99.3% | 98.2% | 82% | 88.5% | 97% |
| O=C1/C(=C/c2ccccn2)CCc2ccccc21 | 95.3% | 97.6% | 97.7% | 97% | 100% | 94.6% | 97.2% | 97.5% | 86.5% | 111% | 105% |  | 102% | 101% | 95.4% | 104% |  | 77.7% | 51.6% | 49% |
| CCOC(=O)/C(=C\c1ccc2ccccc2c1)P(=O)(OCC)OCC | 2.93% (active) | 3.89% (active) | 35.2% | 41.8% | 38.2% | 58.5% | 44.4% | 9.26% (active) | -55.6% (active) | 18.7% | 54.7% | 71% |  | 12.4% | 61.4% | 14% | 45.5% | 55.3% | -36.6% (active) | -25.1% (active) |
| O=[N+]([O-])/C(=C/c1ccccc1)c1ccccc1 | 99.6% | 99% | 106% | 110% | 97.4% | 100% | 103% | 108% | 96.3% | 100% | 107% |  | 103% | 84.4% | 89.5% | 101% | 106% | 107% | 97.5% | 99% |
| CCCCCCCCCCCC(=O)OC(C)C(=O)NCCCC (stereo not given) | 106% | 101% | 105% | 106% | 93.7% | 95.8% | 102% | 103% | 93.6% | 121% | 108% |  | 102% | 94.5% | 90.8% | 116% | 99.1% |  | 101% |  |
| O=C(CBr)c1ccc(OC(=O)c2ccccc2)cc1 | 101% | 115% | 96.5% | 112% | 95.5% | 101% | 107% | 107% | 73.3% | 112% | 111% | 118% | 103% |  | 117% | 97.5% | 100% | 74.4% | 67.6% | 95.3% |
| CCC(=O)c1cc([N+](=O)[O-])c(Br)s1 | 61% | 41.6% | 95.7% | 99.8% | 93.4% | 101% | 98.9% | 105% | -41.2% (active) | 110% | 106% | 104% | 103% | 74.7% | 96.6% |  | 95.8% | 87% | 1.7% (active) |  |
| Oc1c(C(Nc2ccccc2)c2ccccc2)ccc2cccnc12 (stereo not given) | 29.4% | 44.5% | 70.8% | 46.8% | 25.7% | 28.9% | 19.7% | 31.4% | 31.6% | 53.3% | 48% |  | 54.6% | 36.9% | 49.4% | 42.9% | 29.1% | 78.7% | 17.7% | 21.2% |
| CC/C(=C(/CC)c1ccc(O)cc1)c1ccc(O)cc1 | 47.2% | 71.5% | 51.8% | 72.7% | 42.5% | 75.4% | 21.4% | 42.4% | 65.2% | 60.1% | 54.6% | 64.7% | 76% | 73.2% |  | 67.8% | 45.8% | 81.4% | 48.8% | 39.9% |
| CN(C)c1ccc(/C=C/c2ccnc3ccccc23)cc1 | 26.8% | 4.25% (active) | 22.4% | 51.7% | 38.3% | 53% | 33% | 34.4% | 38.3% | 71.8% | -5.02% (active) | 22.4% | 36.2% | 50.2% | 59.5% |  | 45.7% | 62% | 51.1% | 33.1% |
